Assay results as given in PubChem BioAssay (EPA / NIEHS).
Results filed as inconclusive are left out. Calls of active or inactive are those of the source. Rule for the calls, unless noted: active = hit-call score of the fitted dose curve at least 0.9, where 1 is the maximum; inactive = score below 0.9.

Legend:
[1] = ATG_PXRE_CIS: Attagene CIS-FACTORIAL HepG2 Assay for human Pregnane X Receptor Element (PXRE) (AID 2282957); settings: HepG2 Attagene CIS-FACTORIAL PXRE reporter, mRNA; actives raise or lower the signal
In short: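 Transiently transfected HepG2 cells were dosed and incubated for 24 h. RNA was then isolated, DNase-treated, reverse-transcribed and reporter sequences amplified. Labeled, HpaI-digested fragments were quantified by capillary electrophoresis against DMSO.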

[2] = ATG_PPRE_CIS: Attagene CIS-FACTORIAL HepG2 Assay for human Peroxisome Proliferator-activated Response Element (PPRE) (AID 2282958); settings: HepG2 PPRE cis-element reporter, Attagene transcription factor profiling; actives raise or lower the signal
In short: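 Cells are first transfected transiently with the multiplexed reporter library, then dosed for 24 h. Total RNA is reverse-transcribed, amplified, fluorescently end-labeled and HpaI-cut before capillary electrophoresis; activity is fitted bidirectionally against DMSO controls.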

[3] = ATG_RORE_CIS: Attagene CIS-FACTORIAL HepG2 Assay for human RAR-related Orphan Receptor Element (RORE) (AID 2282959); settings: HepG2 Attagene cis-factorial RORE reporter, mRNA; actives raise or lower the signal
In short: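 Cells were HepG2 carrying transfected cis-regulated reporter constructs, dosed for 24 hours. Total RNA was reverse-transcribed and reporter cDNA amplified, fluorescently labeled and sized by capillary electrophoresis. Activity was fitted bidirectionally relative to DMSO.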

[4] = ATG_Sox_CIS: Attagene CIS-FACTORIAL HepG2 Assay for human SRY-box transcription factor (SOX) (AID 2282960); settings: HepG2 Attagene cis-factorial SOX reporter, mRNA; actives raise or lower the signal
In short: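 Transient MRTU transfection of HepG2; 24 h compound incubation; TriZol RNA, oligo(dT) RT, PCR, 6-FAM primer extension, HpaI cut, CE. Bidirectional fit, DMSO = baseline.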

[5] = ATG_SREBP_CIS: Attagene CIS-FACTORIAL HepG2 Assay for human Sterol Regulatory Element Binding (SREBP) (AID 2282962); settings: HepG2 Attagene cis-factorial SREBP reporter, mRNA; actives raise or lower the signal
In short: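 Transfected HepG2 (cis-regulated reporter library, endogenous TFs) → compound 24 h → total RNA → oligo(dT) RT → reporter-specific PCR → FAM primer extension, HpaI cut → CE fluorescence. Fit bidirectional vs DMSO.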

[6] = target: Signal transducer and activator of transcription 3 (Homo sapiens) (UniProt P40763); assay: ATG_STAT3_CIS: Attagene CIS-FACTORIAL HepG2 Assay for human Signal Transducer and Activator of Transcription 3 (STAT3) (AID 2282963); settings: HepG2, Attagene cis-factorial STAT3 reporter transcription; actives raise or lower the signal
In short: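 Endogenous STAT3-responsive cis-element activity was read in transiently transfected HepG2 cells after 24 h treatment. Reporter transcripts were quantified via RT-PCR and capillary electrophoresis, with DMSO as negative control and bidirectional curve fitting.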

[7] = ATG_TA_CIS: Attagene CIS-FACTORIAL HepG2 Assay for human TA Basal Promoter (AID 2282964); settings: HepG2 Attagene CIS-factorial TA basal promoter reporter; actives raise or lower the signal
In short: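 Steps: transfect HepG2 with MRTUs; dose 24 h; isolate RNA, DNase-treat, reverse-transcribe; PCR and FAM-label reporter cDNA; digest with HpaI 2h at 37 C; run capillary electrophoresis. Activity fitted both directions against DMSO.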

[8] = ATG_TCF_b_cat_CIS: Attagene CIS-FACTORIAL HepG2 Assay for human T-Cell-Factor with beta-catenin (TCF/b-cat) (AID 2282965); settings: HepG2 TCF/beta-catenin cis-reporter transcription, actives raise or lower the signal
In short: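 Measured: reporter mRNA in HepG2 transiently transfected with cis-promoter reporter units, 24 h after chemical addition. Fitting was bidirectional, DMSO as negative control.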

[9] = ATG_TAL_CIS: Attagene CIS-FACTORIAL HepG2 Assay for human TAL Basal Promoter (AID 2282966); settings: HepG2 Attagene cis-factorial TAL promoter reporter; actives raise or lower the signal;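 note: background control endpoint measuring basal TAL promoter reporter mRNA not a specific factor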
In short: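 Readout: reporter mRNA, fluorescence by CE. System: HepG2, transient multi-reporter transfection, endogenous TF activity. Exposure: 24 h. Analysis: bidirectional, DMSO-normalized; background control.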

[10] = ATG_TGFb_CIS: Attagene CIS-FACTORIAL HepG2 Assay for human Transforming Growth Factor (TGF) (AID 2282967); settings: HepG2 Attagene CIS TGFb reporter, mRNA transcription; actives raise or lower the signal
In short: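 Cells were dosed for 24 hours, after which total RNA was reverse-transcribed and reporter sequences amplified, labeled and sized by capillary electrophoresis. Activity was fitted in both directions against DMSO.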

[11] = target: Estrogen receptor (Homo sapiens) (UniProt P03372); assay: ATG_ERa_TRANS: Attagene TRANS-FACTORIAL HepG2 Assay for human Estrogen Receptor alpha (ERa) (AID 2282970; active = hit-call score of the fitted dose curve at least 0.9, where 1 is the maximum); settings: HepG2 Attagene TRANS ERa GAL4 reporter, mRNA
In short: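 Transactivation via ERa-Gal4 chimera in HepG2; 24 hour incubation; reporter mRNA detected by fluorescence RT-PCR and capillary electrophoresis.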

[12] = target: X-box-binding protein 1 (Homo sapiens) (UniProt P17861); assay: ATG_Xbp1_CIS: Attagene CIS-FACTORIAL HepG2 Assay for human X-box Binding Protein 1 (XBP1) (AID 2282972); settings: HepG2 XBP1 cis-element reporter, Attagene multiplex; actives raise or lower the signal
In short: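 HepG2, transient MRTU transfection (cis-promoter driven), 24 h compound exposure. Total RNA → oligo(dT) RT → PCR → 6-FAM labeling → HpaI cut → CE. Bidirectional fit vs DMSO.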

[13] = ATG_M_19_TRANS: Attagene TRANS-FACTORIAL HepG2 Assay for M19 Transcription Factor (Internal Marker) (AID 2282974; active = hit-call score of the fitted dose curve at least 0.9, where 1 is the maximum); settings: HepG2 Attagene TRANS-FACTORIAL M19 internal marker reporter
In short: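 Cells: human HepG2, transiently transfected with multiplexed reporter transcription units. Exposure: 24 h. Detection: RT-PCR of reporter mRNA with capillary electrophoresis. Analysis: gain-of-signal vs DMSO.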

[14] = ATG_GAL4_TRANS: Attagene TRANS-FACTORIAL HepG2 Assay for GAL4 (Internal Marker) (AID 2282976; active = hit-call score of the fitted dose curve at least 0.9, where 1 is the maximum); settings: HepG2 Attagene TRANS GAL4 internal marker reporter
In short: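 Fluorescence from capillary electrophoresis of labelled RT-PCR products quantifies reporter mRNA induction after 24 h dosing of HepG2 cells carrying transfected GAL4-UAS reporter transcription units. Vehicle DMSO serves as baseline.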

Measured: AC50

Signal transducer and activator of transcription 3 (Homo sapiens), sequence (P40763 whole entry, looked up): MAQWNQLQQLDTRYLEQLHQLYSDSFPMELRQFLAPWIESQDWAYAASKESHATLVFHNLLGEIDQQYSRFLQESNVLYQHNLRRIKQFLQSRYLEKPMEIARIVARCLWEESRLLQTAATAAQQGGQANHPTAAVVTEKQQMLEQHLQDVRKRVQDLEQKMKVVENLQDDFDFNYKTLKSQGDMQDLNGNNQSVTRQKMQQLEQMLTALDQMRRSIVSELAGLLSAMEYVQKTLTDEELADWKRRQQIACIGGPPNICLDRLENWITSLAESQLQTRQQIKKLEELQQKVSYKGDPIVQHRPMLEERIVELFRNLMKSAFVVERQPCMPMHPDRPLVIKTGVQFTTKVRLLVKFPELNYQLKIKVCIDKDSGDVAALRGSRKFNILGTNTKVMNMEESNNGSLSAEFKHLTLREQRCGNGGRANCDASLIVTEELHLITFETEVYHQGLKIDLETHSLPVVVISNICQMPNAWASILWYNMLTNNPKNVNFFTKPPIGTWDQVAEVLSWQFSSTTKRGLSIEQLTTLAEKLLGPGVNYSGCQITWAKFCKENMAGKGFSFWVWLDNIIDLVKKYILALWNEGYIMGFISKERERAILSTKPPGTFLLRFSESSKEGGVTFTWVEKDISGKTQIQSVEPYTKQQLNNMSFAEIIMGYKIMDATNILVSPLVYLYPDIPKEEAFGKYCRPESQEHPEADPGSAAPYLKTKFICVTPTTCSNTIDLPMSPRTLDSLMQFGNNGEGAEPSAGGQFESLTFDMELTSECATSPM
Estrogen receptor (Homo sapiens), sequence (P03372 whole entry, looked up, the tested form may be a part): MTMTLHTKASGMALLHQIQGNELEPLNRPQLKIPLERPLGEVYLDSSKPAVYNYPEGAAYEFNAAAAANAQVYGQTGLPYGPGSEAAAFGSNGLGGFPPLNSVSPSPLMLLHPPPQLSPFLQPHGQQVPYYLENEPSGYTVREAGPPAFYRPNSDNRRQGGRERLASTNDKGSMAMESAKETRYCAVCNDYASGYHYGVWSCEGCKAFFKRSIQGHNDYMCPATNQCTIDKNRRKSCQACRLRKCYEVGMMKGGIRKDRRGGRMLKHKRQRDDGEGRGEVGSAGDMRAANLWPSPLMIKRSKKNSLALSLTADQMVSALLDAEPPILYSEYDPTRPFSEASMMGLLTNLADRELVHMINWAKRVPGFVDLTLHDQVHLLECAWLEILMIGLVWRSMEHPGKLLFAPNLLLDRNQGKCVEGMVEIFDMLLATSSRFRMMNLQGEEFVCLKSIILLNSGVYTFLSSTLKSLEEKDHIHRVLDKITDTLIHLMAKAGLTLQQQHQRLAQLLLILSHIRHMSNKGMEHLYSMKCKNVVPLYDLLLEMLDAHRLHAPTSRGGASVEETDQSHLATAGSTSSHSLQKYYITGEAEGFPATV
X-box-binding protein 1 (Homo sapiens), sequence (P17861 whole entry, looked up): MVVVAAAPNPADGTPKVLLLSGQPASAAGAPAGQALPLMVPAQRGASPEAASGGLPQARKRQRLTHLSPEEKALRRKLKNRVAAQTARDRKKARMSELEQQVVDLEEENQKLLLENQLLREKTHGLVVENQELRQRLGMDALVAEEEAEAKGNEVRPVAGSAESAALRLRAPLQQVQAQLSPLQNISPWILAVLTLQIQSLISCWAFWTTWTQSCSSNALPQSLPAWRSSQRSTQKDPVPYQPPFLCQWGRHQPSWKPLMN

O=C(O)C1=NN(c2ccc(S(=O)(=O)O)cc2)C(=O)C1
active: [1] 45.8 µM
inactive: all other assays above
